Inconclusive results are not listed. The source made the active and inactive calls. Calls come from the whole dose curve; as a rule, active = well fitted inhibition curve with a large enough effect; inconclusive = small, poorly fitted or top-dose-only effect; inactive = flat fitted curve, though single readings scatter.
assay: High Content Imaging Cell-Based qHTS for Inhibitors of the mTORC1 Signaling Pathway in MEF (Tsc2-/-, p53-/-) Cells (AID 2666); details: at 38.3 µM (top of the series);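 note: percent of cells scored positive for phospho-rpS6 Ser235/236 immunostaining by imaging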
Source text: NIH Molecular Libraries Probe Production Centers Network [MLPCN]
NIH Chemical Genomics Center [NCGC]
Assay Submitter (PI): Blenis, John; Hoffman, Greg; Harvard University
NCGC Assay Overview: Thee mammalian target of rapamycin (mTOR) is an intracellular serine/threonine kinase Aberrant regulation of mTOR signaling plays a causative role in a number of human diseases, including cancer, benign tumors such as lymphangioleiomyomatosis (LAM) and Tuberous Sclerosis Complex (TSC), and metabolic diseases such as diabetes and obesity. This project aims to identify inhibitors of ribosomal protein S6 (rpS6) phosphorylation. The phosphorylation of rpS6 is a key event downstream of mTOR activation. The assay uses a phospho-specific antibody of phospho-rpS6 to detect inhibitors of mTOR activation. Mutations in the Tsc1 and Tsc2 genes are the underlying genetic lesions responsible for TSC, causing constitutive activation of the mTORC1 pathway and leading to profound effects on cell metabolism. Aberrant metabolism in cancer has recently received significant attention as a target to develop therapeutic agents in the treatment of cancer1. As Tsc2-/- cells have lost the ability to respond to energy and growth factor deprivation, these cells are unable to properly down regulate cellular biosynthetic processes in response to metabolic stress, and are thus extremely sensitive to glucose deprivation-induced death.2 A central goal of this project is to explore the unique cell survival and metabolic properties of cells with Tsc1 or Tsc2 by screening for compounds that selectively target the Tsc2-/- MEFs by screening both Tsc2-/- and WT MEF cell lines. We hope to better understand these aspects of TSC physiology in order to exploit them for therapeutic benefit.
NCGC IN Cell Assay Protocol:
For quantitative high throughput analysis of mTORC1 signaling, we developed a cell-based assay for immuno-fluorescence based detection of rpS6 phosphorylation on the Acumen Explorer that will be used a platform for the primary small molecule screen. Mouse embryonic fibroblasts (MEFs) are cultured in 1536-well plates using DMEM + 10% FBS. Twenty-four hrs after plating, test compounds (solubilized in DMSO) are delivered and incubated with the cells for 24 hrs at 37 degree Celsius. Following the incubation, media with compound is aspirated and the cells are fixed in 4% paraformaldehyde (PFA) containing PBS + 0.2% TX-100. Next, PFA is aspirated, cells are washed two times with PBS plus 0.2% TX-100 and the cells are blocked for 1 hr at room temperature (blocking buffer: LiCOR Blocking Buffer plus 0.2% TX-100). This is followed by aspiration and staining with Alexa-488 conjugated-phospho-rpS6 Ser235/236 antibody for 2 hours at room temperature (Cell Signaling Technology # 4803, 1:50 dilution in blocking buffer). Cells are washed two times with PBS plus 0.2% TX-100, and stained with 10 uM propidium iodide (PI) for 20-25 minutes for cell number measurement (1:500 dilution of Hoescht staining is also added for IN Cell imaging). Active wells which are selected (based on Acumen results) are imaged on the IN Cell 1000 (GE Healthcare) using the D360/40X and HQ480/40X excitation filters for the Hoechst and Alexa-488 cytoplasmic stains, respectively. The fluorescence emission filters used were HQ460/40M and HQ535/50M for the Hoechst and Alexa-488 cytoplasmic stains, respectively. The normalized phospho-S6 staining is calculated as the ratio of […] for the single concentration rapamycin control ([…] nM) and DMSO columns. […] Inhibition of the pathway is defined based on the normalized phospho-S6 intensity in rapamycin treated cells. Each treatment is reported as the % positive cells in the well, where thresholds are defined by selecting wells with the highest and lowest signal and differentiating between the % non-active and % active populations. […]

Q: With Cn1cnc([N+](=O)[O-])c1Sc1ncnc2nc[nH]c12 as the compound, how does the outcome read?
A: inactive

Q: With Nc1nc2c(ncn2COCCO)c(=O)[nH]1 as the compound, how does the outcome read?
A: inactive

Q: For NS(=O)(=O)c1cc2c(cc1Cl)NC=NS2(=O)=O, which outcome is on record?
A: inactive

Q: Which outcome does the source give for CCN(CC)CCCC(C)Nc1ccnc2cc(Cl)ccc12 (stereo not given) here?
A: inactive

Q: For CCC(C)N(C)C(=O)c1cc2ccccc2c(-c2ccccc2Cl)n1 (stereo not given), which outcome is on record?
A: inactive

Q: For Cc1ccccc1C(OCCN(C)C)c1ccccc1 (stereo not given), which outcome is on record?
A: inactive

Q: For O=c1[nH]cnc2[nH]ncc12, which outcome is on record?
A: inactive

Q: With CCCC(CCC)C(=O)O as the compound, how does the outcome read?
A: inactive

Q: Which outcome does the source give for C1COC(NC(C2CC2)C2CC2)=N1 here?
A: inactive

Q: Which outcome does the source give for CC(C[N+](C)(C)C)OC(N)=O (stereo not given) here?
A: inactive

Q: For CC(C)(C)NCC(O)c1ccc(O)c(CO)c1 (stereo not given), which outcome is on record?
A: inactive

Q: Which outcome does the source give for NC(=O)c1cnccn1 here?
A: inactive

Q: Which outcome does the source give for O=C1CCc2cc(OCCCCc3nnnn3C3CCCCC3)ccc2N1 here?
A: inactive

Q: For CC(C)NCC(O)COc1ccc(COCCOC(C)C)cc1 (stereo not given), which outcome is on record?
A: inactive

Q: Which outcome does the source give for Nc1ccc(S(=O)(=O)Nc2ccnn2-c2ccccc2)cc1 here?
A: inactive

Q: With O=C(Nc1nc2ccccc2n1CCN1CCOCC1)c1cccc([N+](=O)[O-])c1 as the compound, how does the outcome read?
A: inactive

Q: With NCCc1ccc(O)c(O)c1 as the compound, how does the outcome read?
A: inactive

Q: Which outcome does the source give for CC(=O)Oc1ccccc1C(=O)O here?
A: inactive

Q: With c1ccc([C@H]2CN3CCSC3=N2)cc1 as the compound, how does the outcome read?
A: inactive

Q: For Cc1ccc(N(CC2=NCCN2)c2cccc(O)c2)cc1, which outcome is on record?
A: inactive

Q: Which outcome does the source give for NC(N)=NC(=O)c1nc(Cl)c(N)nc1N here?
A: inactive

Q: Which outcome does the source give for Oc1ccc(C2CNCCc3c2cc(O)c(O)c3Cl)cc1 (stereo not given) here?
A: inactive

Q: Which outcome does the source give for O=NN(CCCl)C(=O)NCCCl here?
A: inactive

Q: With O=C1CCC(N2C(=O)c3ccccc3C2=O)C(=O)N1 (stereo not given) as the compound, how does the outcome read?
A: inactive

Q: With CCn1cc(C(=O)O)c(=O)c2cc(F)c(N3CCNC(C)C3)c(F)c21 (stereo not given) as the compound, how does the outcome read?
A: inactive

Q: With N[C@@H]1CONC1=O as the compound, how does the outcome read?
A: inactive

Q: Which outcome does the source give for Cc1[nH]c(=O)c(C#N)cc1-c1ccncc1 here?
A: inactive

Q: With CNC[C@H](O)c1cccc(O)c1 as the compound, how does the outcome read?
A: inactive

Q: Which outcome does the source give for NC[C@H](O)c1ccc(O)c(O)c1 here?
A: inactive

Q: Which outcome does the source give for CC(C)(Sc1ccc(CCN(CCCCC2CCCCC2)C(=O)NC2CCCCC2)cc1)C(=O)O here?
A: inactive

Q: Which outcome does the source give for Cc1oncc1C(=O)Nc1ccc(C(F)(F)F)cc1 here?
A: inactive

Q: With Nc1nc2ccc(OC(F)(F)F)cc2s1 as the compound, how does the outcome read?
A: inactive

Q: With CCCCNc1cc(C(=O)O)cc(S(N)(=O)=O)c1Oc1ccccc1 as the compound, how does the outcome read?
A: inactive

Q: With Cc1[nH]c(=O)c(C#N)cc1-c1ccc2nccn2c1 as the compound, how does the outcome read?
A: inactive

Q: For NNCCc1ccccc1, which outcome is on record?
A: inactive

Q: With OC(CN1CCC(Cc2ccc(F)cc2)CC1)c1ccc(Cl)cc1 (stereo not given) as the compound, how does the outcome read?
A: inactive

Q: Which outcome does the source give for Nc1ncnc2nc(-c3ccc(N4CCOCC4)nc3)cc(-c3cccc(Br)c3)c12 here?
A: inactive

Q: With Clc1cccc(Cl)c1NC1=NCCN1 as the compound, how does the outcome read?
A: inactive

Q: Which outcome does the source give for Cc1cnc(NC(=O)C2=C(O)c3ccccc3S(=O)(=O)N2C)s1 here?
A: inactive

Q: Which outcome does the source give for NCCCC(N)(C(=O)O)C(F)F (stereo not given) here?
A: inactive
